Shown are actives, neighbours in structure and some others; about 4.1% of the full set was active somewhere.
ssDAF-12 act = S. stercoralis DAF-12 activation, primary screen; AID 652126; activation, % at 6.8 µM; 1% of 370,000 active; HEK293 ssDAF-12/GRIP1 lit1-tk-luc reporter, luminescence; % of 3 µM dafachronic acid response;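 active = activation above the mean over all tested compounds plus 3 SD, cut at about 0.9% in these data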;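 note: 0% = DMSO-only wells and 100% = 3 µM delta7-dafachronic acid wells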
DAX1 inh-1 = inhibitors of human orphan nuclear receptor DAX1 (NR0B1); P51843; HEK293 Gal4-DAX1 luciferase reporter, luminescence; inhibition, % at 6.75 µM; 0.99% of 340,000 active;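 active = inhibition above the mean over all tested compounds plus 3 SD, cut at about 4.2% in these data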;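 note: 0% = DAX1-transfected cells with DMSO and 100% = empty-vector control cells with DMSO; inhibition shows as a rise in luminescence from relieved DAX1 repression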
Target sequence (P51843 207-470 limits assumed): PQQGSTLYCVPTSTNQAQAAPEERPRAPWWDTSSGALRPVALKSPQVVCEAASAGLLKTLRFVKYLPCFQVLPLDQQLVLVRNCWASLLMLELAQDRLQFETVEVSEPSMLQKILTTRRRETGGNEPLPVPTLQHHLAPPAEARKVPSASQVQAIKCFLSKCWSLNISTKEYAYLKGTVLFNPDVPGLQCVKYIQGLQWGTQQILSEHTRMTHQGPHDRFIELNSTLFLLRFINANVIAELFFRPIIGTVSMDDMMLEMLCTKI
DAX1 inh-2 = blocks DAX1 repression of SF-1 activated StAR promoter; AID 652010; 1.1% of 370,000 active; inhibition, % at 6.8 µM; HEK293T StAR-luciferase reporter, SF-1/DAX-1 repression relief;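 active = inhibition above the mean over all tested compounds plus 3 SD, cut at about 3.6% in these data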;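 note: 0% = DAX-1 cells with DMSO and 100% = cells lacking DAX-1 with DMSO; higher inhibition means more luminescence from relief of DAX-1 repression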
hcDAF-12 act = activates DAF-12 receptor from parasite H. contortus; HEK293 hcDAF-12 lit1-tk-luc reporter, luminescence; 0% DMSO, 100% Δ7-dafachronic acid; activation, % at 6.8 µM; 1.4% of 370,000 active; AID 652067;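 active = activation above the mean of all tested compounds plus 3 SD, cut at about 5.5% in these data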;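 note: 100% = response to 3 µM Δ7-dafachronic acid high control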
hgDAF-12 ag = activates the H. glycines DAF-12 receptor ligand-binding domain. HEK293 GAL4-hgDAF12 UAS-luciferase reporter, agonist luminescence; normalized to butyrate control. activation, % at 6.8 µM. 1.8% of 370,000 active. AID 687014;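 active = activation above a cutoff set at the mean of all screened compounds plus 3 SD, cut at about 10% in these data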;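 note: 0% = DMSO wells and 100% = sodium butyrate wells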
Starred values were filed as active, the others as inactive; x = no result shown.

SMILES | ssDAF-12 act | DAX1 inh-1 | DAX1 inh-2 | hcDAF-12 act | hgDAF-12 ag
C=CCn1c(SCC(=O)N2CCN(C(=O)OCC)CC2)nc2c([nH]c3ccccc32)c1=O | 1 | 1 | 1 | 5 | -1
COc1ccc2c(c1)c(=O)oc1cc(OCC(=O)NC3CCCCC3)ccc12 | 0 | 5.9* | 0 | 2 | 0
Nc1[nH]c(C(=O)c2ccc(Br)cc2)c(-c2ccc(Cl)cc2[N+](=O)[O-])c1C(=O)NCCc1c[nH]c2ccccc12 | 0 | x | -2 | 1 | 2
COCCNC(=O)Cn1nc(-c2ccc(Cl)cc2)c2ccccc2c1=O | 11* | 2 | 2 | 2 | -2
CCN(CC)c1ccc(/C=N/NC(=O)c2ccc3c(c2)OCCO3)cc1 | -1 | 0 | 0 | 0 | 3
O=C(/C=C/c1ccco1)Nc1cccc(NC(=O)/C=C/c2ccco2)n1 | -1 | 2 | 3 | 6.4* | 11*
COc1ccc(N2CC(=O)N(c3ccccc3)C2=S)cc1 | 0 | 0 | 2 | 4 | 12*
CC(=O)Nc1ccc(S(=O)(=O)NCC(=O)OCC(=O)N2CCc3ccccc32)cc1 | 0.9* | 0 | 1 | 5 | -1
CC(=O)N(C)c1ccc(N=NC2C(=O)N(C(N)=S)N=C2C)cc1 (stereo not drawn) | 0 | 5.3* | 3 | 4 | 12*
CN(C)c1cccc(NC(=O)c2cccc3ccccc23)c1 | 1.2* | 1 | 0 | 6.5* | 1
CCOC(=O)c1sc2nc3c(cc2c1N)C(=O)CC(C)(C)C3 | -1 | 4.4* | 1 | -2 | 1
c1ccc(COc2ccccc2CNC23CC4CC(CC(C4)C2)C3)cc1 | -2 | -1 | -1 | -1 | -1
O=C(Cc1cc(=O)[nH][nH]1)N/N=C/c1ccccc1C(F)(F)F | -1 | x | 1 | -1 | 1
COc1ccc2oc(=Nc3ccc(C(=O)O)cc3)c(C(=O)NCc3ccco3)cc2c1 | -1 | 4 | -1 | -2 | 0
Cc1ccc(/C=C(\C#N)c2nc3ccccc3[nH]2)s1 | 0 | 1 | 3 | 5 | 8
CCCc1nc([N+](=O)[O-])c(S(=O)(=O)c2ccccc2)n1CC(C)C | -1 | -1 | 0 | 1 | 10*
O=C(CN(Cc1ccco1)C(=O)c1cccc(F)c1)Nc1ccccc1C(F)(F)F | -1 | 1 | 3.7* | 0 | 0
Nc1nc(N)c2[nH]c(=S)[nH]c2n1 | -1 | 1 | 1 | 2 | 2
O=C(Nc1ccccc1)C1=C[C@H](c2ccccc2)C[C@H](OCCCCO)O1 | 0 | 2 | 2 | 5.7* | 9
CC(SCC(=O)O)c1nc2ccccc2[nH]1 (stereo not drawn) | 1.0* | 1 | 0 | 0 | 3
COc1cccc(OC)c1C(=O)Nc1ccc2c(c1)Cc1ccccc1-2 | 0 | 3 | 1 | 6.4* | 2
COc1ccc(C)cc1N(C(=O)COc1ccccc1)c1nc2ccccc2s1 | 1 | 2 | 1 | 6.2* | 5
Cc1ccccc1-c1cc2nc(-c3ccc([N+](=O)[O-])cc3)cc(=O)n2[nH]1 | -1 | -1 | -1 | 1 | -1
C=CCn1c(C)cc(C(=O)COC(=O)c2ccc(N)c([N+](=O)[O-])c2)c1C | 0 | 3 | 2 | 5 | 12*
CC(C)NC(=O)c1ccc(NC(=O)CC2SC(N3CCCCC3)=NC2=O)cc1 (stereo not drawn) | 1.7* | 1 | -1 | 2 | -4
SMILES | ssDAF-12 act | DAX1 inh-1 | DAX1 inh-2 | hcDAF-12 act | hgDAF-12 ag
CSCCC(NS(=O)(=O)c1ccc2c(c1)oc(=O)n2C)C(=O)NC1CCC(C)CC1 (stereo not drawn) | -1 | -1 | 3.7* | -3 | 1
CC(C)(C)c1ccc(C(=O)NNC(=O)C2CCCCC2)cc1 | -1 | 3 | 1 | -1 | 1
COC(=O)C1CN(Cc2ccccc2)CCS(=O)(=O)N1Cc1ccccc1F (stereo not drawn) | -1 | x | 0 | 0 | 0
CCN1CCCC1CNS(=O)(=O)c1ccc(F)c(Cl)c1 (stereo not drawn) | -1 | 4.4* | 0 | -2 | 4
COCCNC(=O)C(=O)NNS(=O)(=O)c1ccc(Cl)cc1 | -2 | 4.5* | 0 | 0 | -1
ClCCn1cnc2c(SCc3ccccc3Cl)ncnc21 | -1 | -4 | -3 | -1 | -2
COc1ccc(/C=N/n2c(C)cc(C)c(C(N)=O)c2=O)cc1 | -1 | 0 | 0 | 0 | -4
COc1ccc(NC(=O)c2ccc3c(c2)NC(=O)CS3)cc1 | -1 | 1 | 4.4* | 4 | 5
NC(=O)[C@@H]1CCCN1Cc1nc(-c2cccs2)no1 | -1 | 0 | -1 | 0 | 0
O=C(Nc1nc2c(s1)CCCC2)C1COc2ccccc2O1 (stereo not drawn) | 0 | -2 | 4.4* | 5 | 3
COCCNC(=O)C(=O)NNS(=O)(=O)c1ccc2ccccc2c1 | -1 | 0 | 0 | -1 | 1
O=C(O)CC(NC(=O)C12CC3CC(CC(C3)C1)C2)c1cccc([N+](=O)[O-])c1 (stereo not drawn) | -1 | 1 | 0 | -1 | -1
CSc1cccc(NC(=O)c2nnn(Cc3ccccc3)c2N)c1 | -1 | 0 | 0 | -2 | 0
O=C(NCCC1=CCCCC1)NC12CC3CC(CC(C3)C1)C2 | 0 | 0 | 3.7* | 5 | 5
CCCCOCC1CN(CCCC)S(=O)(=O)c2c(Oc3ccc(SC)c(C)c3)cccc2O1 (stereo not drawn) | -1 | x | 1 | 1 | 1
Cc1cc(SCC(=O)c2cc3ccccc3o2)nc2ccccc12 | 1.1* | 0 | 1 | 5 | 4
CC(C)Cc1nnc(NC(=O)CCC(=O)Nc2ccccc2)s1 | -1 | 0 | 3.6* | 0 | 6
CCOc1ccc(N2C(=O)CC(N(Cc3ccco3)C(=O)CC)C2=O)cc1 (stereo not drawn) | 0 | 0 | 0 | 0 | -1
Cc1c(C(=O)Nc2ccccc2F)sc2nc3n(c(=O)c12)CCC3 | 0 | 1 | 1 | 3 | 11*
CN(C)CCCNC(=O)CC1C[C@H](C(=O)N2CCCCC2)[C@@]2(CCc3ccccc3)c3[nH]c4ccccc4c3CCN2C1=O (stereo partly drawn) | -1 | 0 | 3.9* | 1 | 1
CCCc1nc2ccc(C)cn2c1Cc1ccsc1 | 0 | x | 2 | 5.6* | 5
Cc1cc(Oc2cccc3c2S(=O)(=O)N([C@H](C)c2ccccc2)C[C@@H](COCc2ccccc2)O3)cc(C)c1C | -1 | x | 1 | 0 | 2
COC(=O)C1=C(C)N(Cc2ccccc2C(F)(F)F)C(=NCc2cc(OC)c(OC)c(OC)c2)NC1c1cccc(Cl)c1 (stereo not drawn) | -1 | x | -1 | -1 | 0
Cc1n(CC(=O)c2ccc(F)cc2)c2ccccc2[n+]1C | -1 | 0 | -1 | 2 | 1
CN(C)CCCN1C(=O)c2cccc3cccc(c23)C1=O | 0 | 0 | 0 | 4 | 4
Cc1[nH]n(-c2cccc(Cl)c2)c(=O)c1C=NCC(C)C | -1 | 4.3* | 3 | 3 | 10
O=C(N/N=C/c1cccs1)c1n[nH]c2c1CCCC2 | 0 | -6 | 0 | 5.9* | 9
COc1ccc(CNC(=O)[C@H](C)NC(=O)C2CCN(C(=O)[C@@H](N)Cc3ccccc3)CC2)cc1 | -1 | 6.1* | 1 | -1 | 6
CN(C)c1ccc(C(=O)Nc2cccc(S(=O)(=O)NC3=NCCCCC3)c2)cc1 | -1 | 0 | -1 | 1 | 0

Assay outcomes: PubChem BioAssay, The Scripps Research Institute Molecular Screening Center
